FBW7 activator – human FBW7 E3 ligase activation, primary screen | Q969H0 | AlphaScreen FBW7–phospho-cyclin E peptide binding, activator screen | normalized activity (activation), % at 26.1 µM | 650,000 compounds, 0.13% hits | AID 1259310; in the data active = normalized activity above about 1.9%;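 note: purified mutant Fbw7 with reduced substrate affinity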
Target sequence (Q969H0 whole entry, looked up): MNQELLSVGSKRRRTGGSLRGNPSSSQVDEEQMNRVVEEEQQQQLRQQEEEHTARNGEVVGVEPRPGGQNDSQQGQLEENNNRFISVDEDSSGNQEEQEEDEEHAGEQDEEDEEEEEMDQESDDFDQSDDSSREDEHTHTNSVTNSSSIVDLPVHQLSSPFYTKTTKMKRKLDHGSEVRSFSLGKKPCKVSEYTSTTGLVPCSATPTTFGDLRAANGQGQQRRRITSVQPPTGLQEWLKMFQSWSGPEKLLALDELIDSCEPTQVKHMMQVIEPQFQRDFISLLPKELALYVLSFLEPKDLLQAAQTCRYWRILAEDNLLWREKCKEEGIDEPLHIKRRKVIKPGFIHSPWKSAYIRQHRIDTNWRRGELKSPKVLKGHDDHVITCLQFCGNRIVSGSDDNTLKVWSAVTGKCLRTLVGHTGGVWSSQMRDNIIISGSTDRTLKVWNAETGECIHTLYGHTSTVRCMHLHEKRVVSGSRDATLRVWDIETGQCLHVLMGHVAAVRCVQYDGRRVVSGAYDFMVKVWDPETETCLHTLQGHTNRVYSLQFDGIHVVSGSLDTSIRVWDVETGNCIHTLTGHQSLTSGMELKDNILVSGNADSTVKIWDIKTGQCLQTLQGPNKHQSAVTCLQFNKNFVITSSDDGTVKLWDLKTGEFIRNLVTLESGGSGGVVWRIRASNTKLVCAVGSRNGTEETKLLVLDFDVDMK
MITF inh – human MITF inhibition, primary screen | AlphaScreen MITF homodimerization, bead proximity signal | inhibition, % at 2.6 µM | O75030 | 650,000 compounds, 0.91% hits; in the data active = inhibition above about 50%
GPR151 activ – human GPR151 activation | 650,000 compounds, 1% hits | activation, % at 11.2 µM | PathHunter beta-arrestin GPR151 cells, luminescence | Q8TDV0; in the data active = activation above about 4.9%
TEAD-YAP inh – TEAD-YAP interaction inhibition; HEK-TIYL cells, TEAD-Gal4/YAP UAS-luciferase luminescence; inhibition, % at 9.12 µM; 640,000 compounds, 1.4% hits; AID 1259422; in the data active = inhibition above about 32%
Large screens that a line does not name were inactive. An excerpt weighted towards active compounds, which were near 3.5% of everything screened.

O=C(CSc1ccc(Cl)cc1)Nc1nc2ccc(-c3ccncc3)cc2s1	TEAD-YAP inh 77
N#CS/C=C/C(=O)c1ccccc1	TEAD-YAP inh 51.5
COc1ccc2c(c1)C(C)CC(C)(C)N2C(=O)CCl (configuration not stated)	TEAD-YAP inh 41
COC(=O)CN1C(=S)N(C)C(=O)/C1=C/c1cc(OC)c(O)c(OC)c1	TEAD-YAP inh 46
CC(=O)Nc1ccc(C(=O)Nc2ccc(CC(=O)O)cc2)cc1	none
Cc1cc(N/C=C\C(=O)c2cccs2)no1	none
Cc1c(C(=O)OCC(C)C)[nH]c2c1C(=O)CCC2	none
CCN(CC)C(=O)C1CCCN(c2nc(N)c3ncn(-c4ccsc4)c3n2)C1 (configuration not stated)	TEAD-YAP inh 50.9
Cc1cccc(-c2nnc(C3CCN(S(=O)(=O)c4ccc(F)c(C)c4)CC3)o2)c1	none
Nc1ccc(-c2ccc3cnc(Nc4ccc(-n5cnc(N6CCOCC6)n5)cc4)nc3c2)cn1	TEAD-YAP inh 65
COc1cccc(/C=N/NC(=O)C(=O)NCc2cccnc2)c1O	MITF inh 61
COc1ccc(CC(=O)N2CCC3(CC2)OCc2cccc(OC)c2O3)cc1OC	TEAD-YAP inh 65.0
COc1ccc2oc(-c3cccc(NC(C)=O)c3)nc2c1	TEAD-YAP inh 40
CCOc1ccc2ncc(C#N)c(Nc3cc(OC)cc(OC)c3)c2c1	TEAD-YAP inh 44.9
CC(=O)c1ccc(N=Cc2c(C)[nH]n(-c3ccccc3C)c2=O)cc1	none
COc1ccc(Br)cc1/C=C/C(=O)c1ccco1	TEAD-YAP inh 61
CCOc1ccc(C(Nc2cc(C)ccn2)c2ccc3cccnc3c2O)cc1C (configuration not stated)	TEAD-YAP inh 86
CC(C)OC(=O)CSc1nc2c(c(-c3ccc(O)cc3)c1C#N)CCCC2	TEAD-YAP inh 48
CCn1nnnc1SCC(=O)Nc1cccc(NC(C)=O)c1	none
Cc1ccc(-c2nc(CS(=O)CC(=O)NC3CCCc4ccccc43)c(C)o2)cc1 (configuration not stated)	none
Cc1ccc(S(=O)(=O)N2CCCCC2)cc1NC(=O)CN1CC(=O)Oc2ccccc21	none
Nc1nc(Nc2ccc(N3CCOCC3)cc2)cc(Nc2cnccn2)n1	TEAD-YAP inh 61
Cc1nc2c(C(=O)NCC3CCCO3)cnn2c(C)c1Cc1ccccc1 (configuration not stated)	none
CC(C)c1ccc2nc(NC(=O)c3ccccc3)sc2c1	TEAD-YAP inh 39
CN(C)c1ccc(/C=C/c2ccc([N+](=O)[O-])cc2)cc1	none
O=c1oc2ccc(Br)cc2cc1-c1csc(Nc2ccc(F)cc2)n1	none
Cc1ccc(C)c(-c2csc(NC(=O)c3cc([N+](=O)[O-])ccc3Cl)n2)c1	TEAD-YAP inh 53
COc1cccc(/C=N/NC(=O)c2ccc(C(C)(C)C)cc2)c1O	TEAD-YAP inh 39.2
Fc1ccccc1CSc1nnnn1-c1ccc2c(c1)OCO2	none
COc1cc(-c2cn[nH]c2)cc2c(=O)[nH]c(C(N)c3ccc(Cl)cc3)nc12 (configuration not stated)	none
CCOC(=O)N1CCN(c2c(NCc3ccc(F)cc3)c(=O)c2=O)CC1	TEAD-YAP inh 55
COC(=O)c1c(NC(=O)c2cc3ccccc3c(=O)o2)sc(C)c1C	none
COc1ccc(-c2nnc(Oc3ccc(NC(C)=O)cc3)c3ccccc23)cc1	none
Cc1sc2nc(CSCC(=O)NCC(F)(F)F)[nH]c(=O)c2c1C	none
CCn1c(SCC(=O)Nc2ccc([N+](=O)[O-])cc2)nnc1-c1ccc(O)cc1	TEAD-YAP inh 50
O=C(NCCO)Nc1ccc2nc(-c3ccco3)c(-c3ccco3)nc2c1	MITF inh 89
CCOc1ccccc1/C=N\NC(=O)c1cccnc1	none
COC(=O)c1ccc(N=Cc2nc(-c3cc(OC)c(OC)c(OC)c3)oc2O)cc1	none
COC(=O)c1ccc2c(=O)n(CC3CCCO3)c(SCC(=O)Nc3ccc(C)c(Cl)c3)nc2c1 (configuration not stated)	FBW7 activator 3.5
CCCCCCNc1nc(Nc2ccc(Cl)cc2)nc(N2CCOCC2)n1	none
OCC1CCN(C2CCCN(Cc3cccc(Cl)c3)C2)CC1 (configuration not stated)	none
Oc1ccc(CN2CCN(c3ccccc3F)CC2)c2cccnc12	none
CCN(CC)Cc1ccc(C(=O)NCc2cnc3ccccc3c2)c(=O)[nH]1	none
CCCCOc1ccc(CO)cc1OC	FBW7 activator 2.1
O=C(NC1CC1)c1ccc2nc(-c3ccco3)c(-c3ccco3)nc2c1	MITF inh 71
CCOc1cc(/C=N/NC(=O)c2cc(O)c(O)c(O)c2)ccc1O	MITF inh 82.0
CC1CCCN(S(=O)(=O)c2ccc(F)c(C(=O)NCc3cccnc3)c2)C1 (configuration not stated)	none
N[C@@H](Cc1ccc(Cl)cc1)c1nc2ccc(-c3cn[nH]c3)cc2c(=O)[nH]1	TEAD-YAP inh 86.2
COc1cccc(/C=N/NC(=O)c2cccc(N)c2)c1O	TEAD-YAP inh 66.7
CNC(=O)C(=O)NCCC1CCCCN1S(=O)(=O)c1ccc(C)cc1 (configuration not stated)	none
CC(=O)Nc1ccc(S(=O)(=O)NNC(=O)c2ccccc2Br)cc1	none
Cc1cncc2cccc(NC3CCNC3)c12 (configuration not stated)	TEAD-YAP inh 69
CCOCCn1c2c(c3ccccc31)=NC1C=CC=CC1N=2 (configuration not stated)	FBW7 activator 2.7
CC1CN(C2CCCCC2)c2nc3c(c(=O)n(Cc4ccccc4)c(=O)n3C)n2C1 (configuration not stated)	none
O=C(N/N=C/c1cccc([N+](=O)[O-])c1O)c1cccc([N+](=O)[O-])c1	MITF inh 53
O=C(NCCc1cccs1)c1ccc2c(c1)CC(c1nc3ccc(-c4cn[nH]c4)cc3c(=O)[nH]1)CO2 (configuration not stated)	none
COC(=O)CN(C)C(=O)CC1(c2ccccc2C)CC(=O)N(C2CCCC2)C1=O (configuration not stated)	none
CCCCN1C(=O)C2C(C(=O)Nc3ccc(Cl)c(Cl)c3)C3C=CC2(O3)C1C(=O)NC1CCCCC1 (configuration not stated)	none
CSc1cccc2sc(NC(=O)c3ccc(Cl)cc3)nc12	none
COc1ccc(C(=O)NNC(=O)CCN2CCOCC2)cc1OC	none
c1ccc(CNc2nc(Nc3ccc4ncccc4c3)nc3c2ncn3-c2ccccc2)cc1	none
O=C(O)c1ccc(N/N=C/c2c(F)cccc2Cl)cc1	TEAD-YAP inh 36.1
CCN(C(=O)c1coc(=O)c2ccccc12)c1ccccc1F	TEAD-YAP inh 35
CN(CCc1ccccn1)Cc1ccc2c(c1)CN(Cc1cccc3nccnc13)CCO2	none
O=C(O)c1ccccc1/C=N/Nc1nc2ccccc2s1	TEAD-YAP inh 94
CN1CCC(Oc2ccc(C(=O)Nc3ccc4[nH]ncc4c3)cn2)CC1	TEAD-YAP inh 88

Bioassay records (PubChem)
